Measurements published in PubChem BioAssay AID1159580 (chemical genetic matrix, 2015).
Values joined by “and” are separate entries in the source; they are usually repeats but may differ in a detail not shown here. Equal values may be shown once. About 2,000 (36%) of roughly 5,500 compounds were called active. Another 18% or so got no clear call; they are omitted. Rule as the data show it: active = normalized growth mostly below about 0.91 (no sharp cut-off); inconclusive = no clear call, values can overlap the other calls; inactive = mostly above about 0.92. This is one part of the list.

Test: chemical genetic growth profiling, strain panel (AID 1159580);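 also: tested at 20 µM; growth read once vehicle control cultures reached saturation at 30 °C; 1 = growth at the plate median or of vehicle wells; lower values mean less growth of the strain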
Details: S. cerevisiae deletion strains, growth OD

Measured: normalized growth

COc1ccc(-c2coc3cc(O)ccc3c2=O)cc1
active: locus YBR021W, strain FUR4, active compounds read low 0.751 | locus YDL192W, strain arf1, active compounds read low 0.912 | locus YDR318W, strain mcm21, active compounds read low 0.896 | locus YDR392W, strain spt3, active compounds read low 0.726 | locus YDR502C, strain sam2, active compounds read low 0.878 | locus YGL078C, strain dbp3, active compounds read low 0.91 | locus YGL086W, strain mad1, active compounds read low 0.884 | locus YGL248W, strain PDE1, active compounds read low 0.853 | locus YGR135W, strain pre9, active compounds read low 0.821 | locus YGR252W, strain gcn5, active compounds read low 0.698 | locus YHR200W, strain rpn10, active compounds read low 0.904 | locus YKR001C, strain vps1, active compounds read low 0.837 | locus YLR330W, strain CHS5, active compounds read low 0.896 | locus YLR418C, strain cdc73, active compounds read low 0.74 | locus YNL233W, strain BNI4, active compounds read low 0.827 | locus YNL307C, strain MCK1, active compounds read low 0.847 | locus YPR163C, strain tif3, active compounds read low 0.794
inactive: locus YAL021C, strain ccr4, active compounds read low 1 | locus YAL026C, strain drs2, active compounds read low 0.943 | locus YAL030W, strain snc1, active compounds read low 0.986 | locus YBL061C, strain skt5, active compounds read low 0.983 | locus YBR009C, strain hhf1, active compounds read low 0.953 | locus YBR023C, strain chs3, active compounds read low 0.98 | locus YBR171W, strain sec66, active compounds read low 0.973 | locus YBR229C, strain ROT2, active compounds read low 0.967 | locus YBR231C, strain swc5, active compounds read low 0.964 | locus YBR279W, strain paf1, active compounds read low 0.993 | locus YCL011C, strain gbp2, active compounds read low 0.965 | locus YCL016C, strain dcc1, active compounds read low 0.974 | locus YCL029C, strain bik1, active compounds read low 0.949 | locus YCL061C, strain MRC1, active compounds read low 0.959 | locus YCL069W, strain vba3, active compounds read low 0.98 | locus YCR088W, strain abp1, active compounds read low 0.982 | locus YDL005C, strain med2, active compounds read low 0.982 | locus YDL035C, strain GPR1, active compounds read low 0.933 | locus YDL040C, strain nat1, active compounds read low 0.985 | locus YDL074C, strain BRE1, active compounds read low 0.839 | locus YDL101C, strain DUN1, active compounds read low 0.916 | locus YDL185W, strain tfp1, active compounds read low 0.964 | locus YDR001C, strain nth1, active compounds read low 0.978 | locus YDR069C, strain doa4, active compounds read low 1.01 | locus YDR101C, strain arx1, active compounds read low 0.941 | locus YDR137W, strain rgp1, active compounds read low 0.906 | locus YDR159W, strain sac3, active compounds read low 0.955 | locus YDR162C, strain NBP2, active compounds read low 0.894 | locus YDR195W, strain ref2 1.13 | locus YDR297W, strain sur2, active compounds read low 0.978 | locus YDR334W, strain swr1, active compounds read low 0.989 | locus YDR335W, strain msn5, active compounds read low 0.99 | locus YDR388W, active compounds read low 0.964 | locus YEL003W, strain gim4, active compounds read low 0.977 | locus YEL037C, strain rad23, active compounds read low 0.983 | locus YEL061C, strain CIN8 (second series), active compounds read low 0.986 | locus YER015W, strain faa2, active compounds read low 0.989 | locus YER016W, strain bim1, active compounds read low 0.979 | locus YER110C, active compounds read low 0.974 | locus YER111C, strain swi4, active compounds read low 0.992 | locus YER155C, strain BEM2 (second series), active compounds read low 0.907 | locus YER155C, strain BEM2, active compounds read low 0.962 | locus YER167W, strain BCK2, active compounds read low 0.973 | locus YFR010W, strain ubp6, active compounds read low 0.984 | locus YGL167C, strain pmr1, active compounds read low 0.997 | locus YGL173C, strain kem1, active compounds read low 0.979 | locus YGL227W, strain vid30, active compounds read low 0.981 | locus YGL240W, strain doc1, active compounds read low 0.916 | locus YGL253W, strain hxk2, active compounds read low 0.932 | locus YHR013C, strain ard1, active compounds read low 0.977 | locus YHR027C, strain rpn1, active compounds read low 0.995 | locus YHR030C, strain SLT2, active compounds read low 0.975 and 0.906 | locus YHR079C, strain IRE1 (second series), active compounds read low 0.969 | locus YHR079C, strain IRE1, active compounds read low 0.936 | locus YHR094C, strain hxt1, active compounds read low 0.96 | locus YHR129C, strain ARP1, active compounds read low 0.929 | locus YHR142W, strain chs7, active compounds read low 0.893 | locus YIL066C, strain RNR3, active compounds read low 0.957 | locus YIL073C, strain SPO22, active compounds read low 0.886 | locus YIL125W, strain kgd1, active compounds read low 0.966 | locus YIR030C, strain dcg1, active compounds read low 0.961 | locus YJL092W, strain hpr5, active compounds read low 0.974 | locus YJL095W, strain BCK1 (second series), active compounds read low 0.987 | locus YJL095W, strain BCK1, active compounds read low 0.81 and 0.908 | locus YJL115W, strain asf1, active compounds read low 0.998 | locus YJL129C, strain trk1, active compounds read low 0.954 | locus YJL134W, strain LCB3, active compounds read low 0.98 | locus YJL154C, strain vps35, active compounds read low 0.982 | locus YJL164C, strain tpk1, active compounds read low 0.943 | locus YJL166W, strain qcr8, active compounds read low 0.951 | locus YJL168C, strain set2, active compounds read low 0.977 | locus YJL187C, strain SWE1 (second series), active compounds read low 0.879 | locus YJL187C, strain SWE1, active compounds read low 0.984 | locus YJR066W, strain TOR1, active compounds read low 0.836 | locus YKL009W, strain mrt4, active compounds read low 0.914 | locus YKL068W, active compounds read low 0.965 | locus YKL085W, strain MDH1 (second series), active compounds read low 0.968 | locus YKL085W, strain MDH1, active compounds read low 0.968 | locus YKL160W, strain elf1, active compounds read low 0.942 | locus YKR026C, strain gcn3, active compounds read low 0.981 | locus YKR091W, strain srl3, active compounds read low 0.984 | locus YLL001W, strain dnm1, active compounds read low 0.954 | locus YLL026W, active compounds read low 0.977 | locus YLL041C, strain sdh2, active compounds read low 0.983 | locus YLR027C, strain aat2, active compounds read low 0.965 | locus YLR039C, strain RIC1, active compounds read low 0.784 | locus YLR058C, strain SHM2, active compounds read low 0.906 | locus YLR102C, strain apc9, active compounds read low 0.975 | locus YLR113W, strain HOG1, active compounds read low 0.992 | locus YLR221C, strain rsa3, active compounds read low 0.929 | locus YLR258W, strain gsy2, active compounds read low 0.99 | locus YLR262C, strain YPT6 (second series), active compounds read low 0.881 | locus YLR268W, strain sec22, active compounds read low 0.9 | locus YLR320W, strain mms22, active compounds read low 0.919 | locus YLR342W, strain FKS1 (second series), active compounds read low 0.876 | locus YLR342W, strain FKS1, active compounds read low 0.975 | locus YLR357W, strain rsc2, active compounds read low 0.95 | locus YLR371W, strain rom2, active compounds read low 0.993 | locus YLR384C, strain iki3, active compounds read low 0.989 | locus YML016C, strain PPZ1, active compounds read low 0.959 | locus YML032C, strain rad52, active compounds read low 0.933 | locus YML120C, strain ndi1, active compounds read low 0.955 | locus YML124C, strain tub3, active compounds read low 0.974 | locus YMR058W, strain fet3, active compounds read low 0.952 | locus YMR078C, strain ctf18, active compounds read low 0.961 | locus YMR125W, strain sto1, active compounds read low 0.98 | locus YMR129W, active compounds read low 0.981 | locus YMR205C, strain PFK2, active compounds read low 0.972 | locus YMR223W, strain ubp8, active compounds read low 0.913 | locus YMR231W, strain pep5, active compounds read low 1 | locus YMR307W, strain GAS1, active compounds read low 0.706 | locus YNL067W, strain RPL9B, active compounds read low 0.87 | locus YNL071W, strain lat1, active compounds read low 0.924 | locus YNL183C, strain NPR1, active compounds read low 0.872 | locus YNL209W, strain ssb2, active compounds read low 0.987 | locus YNL248C, strain rpa49, active compounds read low 0.94 | locus YNL250W, strain rad50, active compounds read low 0.944 | locus YNL271C, strain bni1, active compounds read low 0.941 | locus YNL298W, strain CLA4, active compounds read low 0.928 | locus YNL322C, strain KRE1 (second series), active compounds read low 0.979 | locus YNR049C, strain mso1, active compounds read low 0.986 | locus YNR052C, strain pop2, active compounds read low 0.927 | locus YOL012C, strain htz1 0.948 | locus YOL147C, strain pex11, active compounds read low 0.934 | locus YOR001W, strain rrp6, active compounds read low 0.952 | locus YOR061W, strain CKA2, active compounds read low 0.985 | locus YOR069W, strain VPS5, active compounds read low 0.927 | locus YOR070C, strain gyp1, active compounds read low 0.975 | locus YOR080W, strain dia2, active compounds read low 0.993 | locus YOR083W, strain WHI5, active compounds read low 0.91 | locus YOR106W, strain vam3, active compounds read low 0.915 | locus YOR136W, strain idh2, active compounds read low 0.95 | locus YOR144C, strain elg1, active compounds read low 0.968 | locus YOR184W, strain ser1, active compounds read low 0.931 | locus YOR231W, strain MKK1, active compounds read low 0.934 | locus YOR265W, strain rbl2, active compounds read low 0.999 | locus YOR270C, strain vph1, active compounds read low 0.807 | locus YOR290C, strain snf2, active compounds read low 0.88 | locus YOR316C, strain cot1, active compounds read low 0.96 | locus YPL051W, strain arl3, active compounds read low 0.943 | locus YPL078C, strain atp4, active compounds read low 0.905 | locus YPL106C, strain sse1, active compounds read low 0.984 | locus YPL240C, strain hsp82, active compounds read low 0.984 | locus YPL241C, strain CIN2, active compounds read low 0.998 | locus YPL256C, strain CLN2, active compounds read low 0.922 | locus YPR119W, strain clb2, active compounds read low 0.973 | locus YPR141C, strain kar3, active compounds read low 0.967 | locus YPR167C, strain met16, active compounds read low 0.93 | strain wtn01, active compounds read low 0.911
